About 79,000 compounds went through this panel and 15% of them were active in at least one assay; those are over-represented in the sample as a whole. Activity calls are given as the source filed them. No stated cut-off is given here; in the data, active means growth inhibition above about 70%; inactive means the rest.
Key:
[1] = NCI Yeast Anticancer Drug Screen. Data for the rad50 strain (AID 155);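 further: 0% = growth of vehicle-only cultures of the same strain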; settings: S. cerevisiae rad50 strain growth inhibition, stronger effect = higher value; at 50.0 µM unless noted
In short: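 Vehicle-treated cultures provide the reference for the growth inhibition reported for compound-exposed, repair-deficient yeast.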

[2] = NCI Yeast Anticancer Drug Screen. Data for the mec2-1 strain (AID 157); settings: S. cerevisiae mec2-1 strain, stronger effect = higher value; at 50.0 µM unless noted
In short: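 Using mec2-1 yeast: add compound, measure growth, express inhibition versus vehicle-treated cultures.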

[3] = NCI Yeast Anticancer Drug Screen. Data for the sgs1 mgt1 strain (AID 161);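 further: 0% = growth of cultures given vehicle only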; settings: S. cerevisiae sgs1 mgt1 strain, stronger effect = higher value; at 50.0 µM unless noted
In short: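 This yeast growth screen uses a strain with defined DNA-repair lesions; compound-treated growth is compared with vehicle-treated growth.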

[4] = NCI Yeast Anticancer Drug Screen. Data for the cln2 rad14 strain (AID 165);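 further: 0% = growth equal to vehicle treated cultures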; settings: S. cerevisiae cln2 rad14 strain, stronger effect = higher value; at 50.0 µM unless noted
In short: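 Yeast strain cln2 rad14, bearing defects in cell cycle control and DNA repair, serves as the test system; values reflect growth inhibition compared with vehicle.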

[5] = NCI Yeast Anticancer Drug Screen. Data for the bub3 strain (AID 167); settings: S. cerevisiae bub3 mutant strain, stronger effect = higher value; at 50.0 µM unless noted
In short: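 Mutant yeast screening strain plus compound; vehicle-treated cultures serve as the 0% inhibition reference.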

[6] = NCI Yeast Anticancer Drug Screen. Data for the mlh1 rad18 strain (AID 175); settings: S. cerevisiae mlh1 rad18 strain growth inhibition, stronger effect = higher value; at 50.0 µM unless noted
In short: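 Steps: expose repair-defective yeast to compound; measure growth; express inhibition against vehicle-treated controls.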

Measured: growth inhibition

CC1=NC(C)(C)N(O)C1(C)C
inactive: [1] -21.9% | [2] -4.3% | [3] -3.05% | [4] -0.8% | [5] -9% | [6] -53.5%

O=Nc1ccc2ccccc2c1N=Nc1ccccc1C(=O)O
inactive: [1] 20.5% | [3] 45.6% | [4] 14.3% | [5] 53% | [6] 35.8%
active: [2] 72.5%

COc1ccc(-c2oc(=O)cc(-c3ccccc3)c2-c2ccccc2)cc1
inactive: [1] 22.6% | [2] -11.6% | [3] 16.2% | [4] 4.2% | [5] -3.55% | [6] 14.7%

CC(=O)Nc1cccc(N=Cc2ccc(N(CCOS(C)(=O)=O)CCOS(C)(=O)=O)cc2C)c1
inactive: [3] 40.4% | [4] 22.9% | [5] 13.8%
active: [1] 73.8% | [2] 70.5% | [6] 93.2%

O=C1NCCCc2nonc21
inactive: [1] 18.9% | [2] 16.4% | [3] 7.9% | [4] 4% | [5] 4% | [6] 5.2%

O=C(O)CCN1C(=O)CSC1=S
inactive: [1] 6.7% | [2] 2.15% | [3] -21.8% | [4] -2.4% | [5] 20.6% | [6] -5.7%

Cc1nc(N)c(N)c(=O)[nH]1
inactive: [1] -0.6% | [2] -1.35% | [3] -1.75% | [4] -5.6% | [5] -9.6% | [6] -2.6%

C=C(Br)CNC(=O)CCC(=O)NCC(=C)Br
inactive: [1] -27.5% | [2] -11.8% | [3] -3.35% | [4] -5.9% | [5] -21.4% | [6] -57.7%

O=C(CCC(=O)c1ccccc1)NCc1ccccc1
inactive: [1] 11.2% | [2] -6.2% | [3] 4.4% | [4] 5.55% | [5] 6.5% | [6] 2.1%

COc1ccc(NC(=O)C(C)Oc2ccc(OCC3CCCCC3)cc2)cc1 (stereo not drawn)
inactive: [1] -22.9% | [2] -40.5% | [3] -42% | [4] -26.1% | [5] -56.9% | [6] -29.6%

CC(C)CN(CC(C)C)C(=O)c1ccccc1
inactive: [1] 2.3% | [2] 8.2% | [3] 1.1% | [4] 8.85% | [5] 4.9% | [6] 2.4%

CCNC(=O)c1ccccc1S(C)=O (stereo not drawn)
inactive: [1] -18.8% | [2] -19.3% | [3] -17.9% | [4] -8.25% | [5] -9.15% | [6] -20.1%

Cc1cc(C)c2c(c1)CC(C)(C)CC2=O
inactive: [1] 4% | [2] -7.95% | [3] -1.1% | [4] 2.5% | [5] -4.55% | [6] -2.6%

O=C(O)C[N-]CC(=O)O.OO.[O]=[V]
inactive: [1] -16.9% | [2] 1.5% | [3] -1.7% | [4] -30.7% | [5] 3.75% | [6] 3.55%

O=C(NCCOC(=O)OCCNC(=O)NC1CCCCC1)NC1CCCCC1
inactive: [1] -12.8% | [2] -30% | [3] 0.9% | [4] 4.1% | [5] 4.1% | [6] -13.5%

Cc1sc2nc3n(c(=O)c2c1C)N=CN(c1ccc(Cl)cc1)C3
inactive: [1] 5.5% | [2] 5.1% | [3] 7.8% | [4] -3.15% | [5] 0.05% | [6] -45.2%

O=C(/C=C/c1ccc(OCc2ccccc2)cc1)c1cccc([N+](=O)[O-])c1
inactive: [1] 4.7% | [2] 6.35% | [3] -5.85% | [4] 9.15% | [5] -0.05% | [6] 12.2%

O=P(O)(O)OCC1OC(n2cnc3c(=S)nc[nH]c32)C(O)C1O (stereo not drawn)
inactive: [1] -17.4% | [2] 3.95% | [3] -14.1% | [4] 3.9% | [5] -7.7% | [6] -3.55%

C/C=C/Cc1n[nH]c(=O)c2c(C)[nH]nc12
inactive: [1] -13% | [2] -13.4% | [3] -9.55% | [4] -13.8% | [5] -5.85% | [6] -17.9%

CCOC(=O)C(C)NC(=O)C(C)NC(=O)C(C)NC(=O)C(C)NC(=O)C(C)NC(=O)OCc1ccccc1 (stereo not drawn)
inactive: [3] 7.15% | [4] -0.35% | [5] 15.7% | [6] -46.8%
active: [1] 87.1% | [2] 85.8%

CC1=C(C)CC2(CCCCC2=O)S(=O)C1 (stereo not drawn)
inactive: [1] -34.8% | [2] -28.8% | [3] -9.85% | [4] 11.1% | [5] 15.8% | [6] 2.55%

c1ccc(CC2=NCCO2)cc1
inactive: [1] -5.55% | [2] 2.25% | [3] -3.3% | [4] -33% | [5] 3.85% | [6] -25.9%

N#CSc1ccc(NN)cc1
inactive: [1] 11.2% | [2] -2.05% | [3] 30.4% | [4] -4.65% | [5] 33.7% | [6] 1.55%

Source: PubChem BioAssay (NCI)
